Assay results published in PubChem BioAssay (NCATS).
The other results are listed elsewhere or left out. Where a call stands in place of a potency, no number is given. Results filed as inconclusive are left out. Activity calls are given as the source filed them. The call rests on the fitted dose curve.

Target: Polyprotein P1234 (Chikungunya virus (strain S27-African prototype)) (UniProt Q8JUX6)
Test: Secondary cell base assay for inhibitors of NSP2Pro Chikungunya virus (CHIKV) (AID 1964100); further: nearly all actives have a fitted effect of over 70% in size
Conditions: cell-based CHIKV nsP2 protease reporter assay; series mostly up to 51.1 µM
Text: PI: Natalia J. Martinez Ph.D.
National Center for Advancing Translational Sciences (NCATS),
National Institute of Health (NIH), Rockville, Maryland
Chikungunya virus (CHIKV) is a mosquito-borne RNA virus that has emerged as one of the most important global arboviral threats in the last decade. Although the first CHIKV vaccine has recently been FDA approved for use in healthy adults at increased risk, to date, there are no available antiviral drugs for CHIKV infection. CHIKV nsP2 protease plays a crucial role in the processing of the viral polypeptide precursor to release enzymes required for viral replication, thus making it a promising drug target for antiviral discovery. Here, we established a high-throughput pipeline to identify small molecule inhibitors of nsP2 proteolytic activity. The pipeline is composed of a suite of 1,536-well in vitro assays to support quantitative high-throughput (qHTS) screening campaigns. Specifically, we developed a fluorescence resonance energy transfer (FRET)-based assay using a fluorogenic peptide substrate encompassing an endogenous cleavage site and purified recombinant protease domain (nsP2pro). Using this assay, we interrogated ~37,000 small molecules, including those in drug repurposing libraries as well as chemically diverse and medicinal chemistry-friendly compounds. Hits were selected for follow-up validation against full-length nsP2 and an additional peptide. FRET-based 1,536-well assays for papain, hepatitis C virus NS3-4A, and human furin proteases were implemented to characterize compound selectivity. […] Novel compounds were identified to be potential nsP2 inhibitors and molecular docking analyses were performed to explain the binding mode of selected hits. In vitro antiviral activity was evaluated for a subset of compounds using a high-throughput CHIKV infection assay. To our knowledge, the pipeline presented here is unprecedented for CHIKV antiviral discovery research.
Described herein is the secondary cell-based assay using a reporter construct. Construct cloning was produced by gene synthesis (GeneScript). The Split Nluc reporter construct was cloned into the NheI/EcoRI sites of pcDNA3.1 (+). The Nterm HiBiT (86b) and Cterm LgBiT (11S) sequences of the Split Nluc reporter were separated by a flexible loop containing the nsp3/4 cleavage site ([…]) or a flexible loop without a cleavage site (12X GlySer). nsP2pro expression construct (amino acids 220-798, accession #MT933050) was cloned into the NheI/EcoRI sites of pcDNA3.1 (+) and contained a C-terminal Flag/6xHis tag. The gene synthesis of the Split Nluc reporter and West Nile Virus (WNV) NS2B/NS3 protease expression constructs was performed by Synbio Technologies. The Split Nluc reporter construct included the N-terminal HiBiT (86b) and C-terminal LgBiT (11S) sequences, separated by a loop containing the WNV NS2B/NS3 cleavage site ([…]). The WNV NS2B/NS3 protease expression construct (amino acids 1375-1693, accession #NC_009942) contained a C-terminal Flag/6xHis tag. Both constructs were cloned into the XbaI/AgeI sites of pcDNA3.4.
PROTOCOL TABLE (as described by Inglese J, Shamu CE and Guy RK. 2007)
SEQUENCE No. (e.g., 1, 2, 3, etc.); […] (e.g., Cells, Incubation, Reagent, etc.); VALUE; DESCRIPTION.
1a; Cell Transfection; Lipofectamine 2000.
1b; Cell; 4 uL; Aurora 1536-well, white, tissue culture plate.
2; Incubation; 4 hr; 37C, 5% CO2, 95% humidity.
3; Compound; 20 nL; Echo 650 Liquid Handler.
4; Incubation; overnight; 37C, 55 CO2, 95% humidity.
5; Reagent; 4 uL; Nano-Glo Luciferase assay system.
6; Centrifugation; 2 sec.
7; Detection; Luminescence; ViewLux plate reader (PerkinElmer).
NOTES (numbers refer to sequence numbers above).
1a. […]
Potency means the concentration at half of the fitted maximal effect.

Row | SMILES | Potency
1 | Cn1nnnc1Sc1ncnc2n[nH]c(-c3cccc(S(C)(=O)=O)c3)c12 | 11.2 µM (active)
2 | CCOc1ccc(N(Cc2ccccc2)C(=O)c2nc(S(C)(=O)=O)ncc2Cl)cc1 | 2.31 µM (active)
3 | CC(=O)N[C@@H](C(=O)O[C@H]1CCC(C)(C)[C@@H]2CCC3=C(COC3=O)[C@@]12C)C(C)C | inactive
4 | Cc1ccc(N[S+](=O)([O-])c2cc3c(cc2N[C@@H](C)CO)NC(=O)CC3)cc1N[C@@H](C)CO | inactive
5 | CCc1ccccc1NC(=O)c1cnn(-c2ccc(F)cc2)c1C1CCNCC1 | inactive
6 | CCOc1ccc(NC(=O)c2c(NC(=O)Cc3ccccc3)sc3c2CCC(C)C3)cc1 (centres undefined) | inactive
7 | Oc1ccc(OC2CCCCO2)cc1 (centres undefined) | inactive
8 | C[C@@H]1C[C@@H](O)[C@@]23CO[C@]2(CO)C[C@@H](O)CC3[C@@]12CC(c1ccoc1)OC2=O (some centres undefined) | inactive
9 | C[C@@H]1[C@H](O)[C@@H]2OC(=O)C3=C2[C@H](CCC3)[C@@]12C[C@@H](c1ccoc1)OC2=O | inactive
10 | C=CC(=O)c1ccc2ccccc2c1 | inactive
11 | Cc1cc(C)cc(NC(=O)CSc2oc(-c3ccccc3)nc2S(=O)(=O)c2ccc(Cl)cc2)c1 | inactive
12 | CO[C@]1(NC(=O)CSC(F)F)C(=O)N2C(C(=O)O)=C(CSc3nnnn3CCO)CO[C@H]21 | inactive
13 | COC([CH2][Hg])CNC(=O)c1ccccc1OCC(=O)O (centres undefined) | inactive
14 | C[C@@H]1O[C@@H](O[C@@H]2[C@@H](O)[C@H](OCCc3ccc(O)c(O)c3)O[C@H](CO[C@@H]3O[C@H](CO)[C@@H](O)[C@H](O)[C@H]3O)[C@H]2OC(=O)/C=C/c2ccc(O)c(O)c2)[C@H](O)[C@H](O)[C@H]1O | inactive
15 | Cc1c(S(=O)(=O)O)oc2c1C(=O)C(=O)c1c-2ccc2c1CCCC2(C)C | inactive
16 | CC1=C(/C=C/C(C)=C/C=C/C(C)=C/C=C/C=C(C)/C=C/C=C(C)/C=C/C2=C(C)CCCC2(C)C)C(C)(C)CCC1 | inactive
17 | CCOc1ccc(NC(=O)c2c(NC(=O)Cc3ccccc3)sc3c2CCCCC3)cc1 | inactive
18 | CCC(C)C(=O)OC1C(C)C2(O)C(C=C(CO)CC3(O)C(=O)C(C)=CC32)C2C(C)(C)C12OC(=O)C(C)C (centres undefined) | inactive
19 | C=Cc1c(C)c2cc3nc(cc4[nH]c(cc5nc(cc1[nH]2)C(C)=C5CCC(=O)O)c(CCC(=O)OC)c4C)[C@@]1(C)C3=CC=C(C(=O)OC)[C@H]1C(=O)OC | inactive
